Four molecules from the supplement of paper PMC9262897, “Low-cost anti-mycobacterial drug discovery using engineered E. coli” (Nature Communications, 2022) can be followed below.

Structures can show the parent of a compound that is named as a salt. ± gives the standard deviation of the averaged measurements.

What all share (test): growth (OD600 after 10 h); higher = more growth (less inhibition)
The test system of assay [1] is E. coli TESEC Alr+ wild-type control. To be noted: compound 0.1 mM; raw OD600 reference: median of DMSO wells 0.241, cell-free background 0.041. The procedure:
(§1)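 TESEC Mtb Alr E. coli, or the Alr+ wild-type control, in 384-well plates with Prestwick library compounds at 0.1 mM and 1% DMSO, across arabinose induction levels of 1E3 to 1E7 nM. Growth is read as OD600 after 10 h at 37 °C in triplicate biological replicates.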

In assay [2] the test system is E. coli TESEC Mtb Alr. To be noted: compound 0.1 mM. The procedure: as §1
The next assay relates to E. coli TESEC Mtb Asd. The note with it: compound 0.1 mM. The procedure:
(§2)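 TESEC E. coli strains in which the native enzyme is deleted and replaced by arabinose-inducible Mtb Asd, DapB, CysH or TrpD, each grown in its selective medium. Strains were screened against the Prestwick library at 0.1 mM and 1% DMSO in 384-well format at low and high arabinose induction. Growth is read as OD600 after 10 h in triplicate.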

For another assay, the system named is E. coli TESEC Mtb DapB. To be noted: compound 0.1 mM. On the procedure:
as §2

The subject of assay [3] is E. coli TESEC Alr+ wild-type control. To be noted: compound 0.1 mM; raw OD600 reference: median of DMSO wells 0.49, cell-free background 0.052. The procedure: (§3)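 TESEC Mtb Alr E. coli (ΔaraC ΔtolC ΔentC Δalr ΔdadX, arabinose-inducible Mtb Alr) or the Alr+ wild-type control strain, grown in defined M9-fructose medium without D-alanine in 96-well plates with Prestwick library compounds at 0.1 mM and 1% DMSO. Low Alr induction is 0.1 µM arabinose and high induction is 10 mM arabinose.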

Assay [4] relates to E. coli TESEC Mtb Alr. To be noted: compound 0.1 mM. The procedure:
as §3
The source holds these as a separate data set.

[5] abbreviates: arabinose 1000 nM, raw OD600 reference: median of DMSO wells 0.294, cell-free background 0.041.
Setting [6] is: arabinose 10000 nM, raw OD600 reference: median of DMSO wells 0.264, cell-free background 0.041.
Setting [7] is: arabinose 100000 nM, raw OD600 reference: median of DMSO wells 0.201, cell-free background 0.041.
Where [8] appears, read: arabinose 1000000 nM, raw OD600 reference: median of DMSO wells 0.193, cell-free background 0.041.
Where [9] appears, read: arabinose 10000000 nM, raw OD600 reference: median of DMSO wells 0.146, cell-free background 0.041.
[10] abbreviates: arabinose induction (level): High, raw OD600 reference: median of DMSO wells 0.331, cell-free background 0.041.
Setting [11] is: arabinose induction (level): Low, raw OD600 reference: median of DMSO wells 0.417, cell-free background 0.041.
The mark [12] stands for this setting: arabinose induction (level): High, raw OD600 reference: median of DMSO wells […], cell-free background 0.041.
Where [13] appears, read: arabinose induction (level): Low, raw OD600 reference: median of DMSO wells 0.227, cell-free background 0.041.
[14] abbreviates: arabinose 100 nM, raw OD600 reference: median of DMSO wells 0.413, cell-free background 0.052.
Where [15] appears, read: arabinose 10000000 nM, raw OD600 reference: median of DMSO wells […], cell-free background 0.052.

Consider `C[C@@H]1C[C@H]2[C@@H]3C[C@H](F)C4=CC(=O)C=C[C@]4(C)[C@@]3(F)[C@@H](O)C[C@]2(C)[C@@]1(O)C(=O)CO` [Flumethasone], for which the growth in assay [1] was determined as 0.212 ± 0.0028; in the assay on E. coli TESEC Mtb Alr [2] (setting [5]), 0.275 ± 0.013; with E. coli TESEC Mtb Alr [2] (setting [6]), 0.256 ± 0.0067; with E. coli TESEC Mtb Alr [2] (setting [7]), 0.188 ± 0.0075; with E. coli TESEC Mtb Alr [2] (setting [8]) it was 0.154 ± 0.0069; in the assay on E. coli TESEC Mtb Alr [2] (setting [9]), 0.127 ± 0.0043. In addition, the growth with E. coli TESEC Mtb Asd (setting [10]) was 0.231 ± 0.007; with E. coli TESEC Mtb Asd (setting [11]), 0.429 ± 0.022; in the assay on E. coli TESEC Mtb DapB (setting [12]), 0.193 ± 0.011; in the assay on E. coli TESEC Mtb DapB (setting [13]), 0.229 ± 0.014; in assay [3] it was 0.543 ± 0.0085; with E. coli TESEC Mtb Alr [4] (setting [14]), 0.402 ± 0.0073. Besides, the growth with E. coli TESEC Mtb Alr [4] (setting [15]) was 0.307 ± 0.013.
On to `NCCNCCNCCNCCN` [Tetraethylenepentamine pentahydrochloride], for which the growth in assay [1] amounted to 0.273 ± 0.0096; in the assay with E. coli TESEC Mtb Alr [2] (setting [5]), 0.313 ± 0.013; in the assay on E. coli TESEC Mtb Alr [2] (setting [6]) it was 0.263 ± 0.0027; with E. coli TESEC Mtb Alr [2] (setting [7]), 0.217 ± 0.028; in the assay on E. coli TESEC Mtb Alr [2] (setting [8]), 0.181 ± 0.011; in the assay with E. coli TESEC Mtb Alr [2] (setting [9]), 0.136 ± 0.0077. Also, the growth in the assay with E. coli TESEC Mtb Asd (setting [10]) came out at 0.337 ± 0.074; with E. coli TESEC Mtb Asd (setting [11]) it was 0.441 ± 0.0047; in the assay on E. coli TESEC Mtb DapB (setting [12]), 0.196 ± 0.003; in the assay with E. coli TESEC Mtb DapB (setting [13]), 0.22 ± 0.015; in assay [3], 0.4747 ± 0.0042; in the assay on E. coli TESEC Mtb Alr [4] (setting [14]), 0.414 ± 0.0053. In the assay on E. coli TESEC Mtb Alr [4] (setting [15]), this molecule showed a growth of 0.303 ± 0.01.
For the molecule `O=C(N/N=C/c1ccc([N+](=O)[O-])o1)c1ccc(O)cc1` [Nifuroxazide], the growth in assay [1] stood at 0.148 ± 0.0071; with E. coli TESEC Mtb Alr [2] (setting [5]), 0.217 ± 0.018; in the assay on E. coli TESEC Mtb Alr [2] (setting [6]), 0.0914 ± 0.0034; in the assay with E. coli TESEC Mtb Alr [2] (setting [7]), 0.164 ± 0.022; in the assay on E. coli TESEC Mtb Alr [2] (setting [8]), 0.0664 ± 0.0028; in the assay on E. coli TESEC Mtb Alr [2] (setting [9]), 0.133 ± 0.0085. In addition, the growth was determined as 0.053 ± 0.00057 in the assay with E. coli TESEC Mtb Asd (setting [10]); 0.0519 ± 0.0049 in the assay on E. coli TESEC Mtb Asd (setting [11]); 0.0553 ± 0.0015 in the assay on E. coli TESEC Mtb DapB (setting [12]); 0.0557 ± 0.0021 in the assay with E. coli TESEC Mtb DapB (setting [13]); 0.0581 ± 0.0039 in assay [3]; 0.0646 ± 0.0031 with E. coli TESEC Mtb Alr [4] (setting [14]). The molecule further registered a growth in the assay with E. coli TESEC Mtb Alr [4] (setting [15]) of 0.0578 ± 0.0014.
On to `CCc1c2c(nc3ccc(OC(=O)N4CCC(N5CCCCC5)CC4)cc13)-c1cc3c(c(=O)n1C2)COC(=O)[C@]3(O)CC` [Irinotecan hydrochloride trihydrate], for which the growth in assay [1] amounted to 0.234 ± 0.0062; in the assay on E. coli TESEC Mtb Alr [2] (setting [5]), 0.32 ± 0.0061; with E. coli TESEC Mtb Alr [2] (setting [6]), 0.2556 ± 0.0019; in the assay with E. coli TESEC Mtb Alr [2] (setting [7]), 0.218 ± 0.015; with E. coli TESEC Mtb Alr [2] (setting [8]), 0.18 ± 0.0024; with E. coli TESEC Mtb Alr [2] (setting [9]), 0.156 ± 0.0056. Moreover, the growth stood at 0.321 ± 0.042 in the assay on E. coli TESEC Mtb Asd (setting [10]); 0.414 ± 0.026 in the assay with E. coli TESEC Mtb Asd (setting [11]); 0.227 ± 0.0094 in the assay with E. coli TESEC Mtb DapB (setting [12]); 0.243 ± 0.0046 with E. coli TESEC Mtb DapB (setting [13]); 0.514 ± 0.052 in assay [3]; 0.401 ± 0.0022 in the assay on E. coli TESEC Mtb Alr [4] (setting [14]). Also, the growth in the assay with E. coli TESEC Mtb Alr [4] (setting [15]) stood at 0.366 ± 0.018.
